Reference: publication PMC12136788
Whole data set: some 24,000 sequences, median “enrichment r” near 0.99, cut for the highest 2% near 3.7. Only a sample is shown.

T1: UNK ZnF1-3 (human, UniProt Q9C0B0 31-174)
T1 sequence: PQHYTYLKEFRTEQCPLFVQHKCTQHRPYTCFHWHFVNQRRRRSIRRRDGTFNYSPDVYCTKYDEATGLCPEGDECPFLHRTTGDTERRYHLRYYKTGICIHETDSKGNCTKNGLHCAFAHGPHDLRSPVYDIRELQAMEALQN

B1: chr9:53391639:53391640:-_ENSMUSG00000032047_ENSMUST00000034547|mus_hu|motif|central (ssRNA)
RNA: GGGAGUUCUACAGUCCGACGAUCCACUUUUUGGGGAUCAAUCUCCAACAUUUUAAUGUUUGCUAGUACAACCAGACGGAAGGCUUCAUUUACUUCCCACAUUGCAAUAUCUUCUUUUUUCAAUCCCACAUCUUUAAGAACCAUCAACAGAGGAUUGAGCAUCA
B2: chr4:76721835:76721836:+_ENSG00000138768_ENST00000264904|hu_mus|hu_hu_hu_mus_True|48_48 (ssRNA)
RNA: GGGAGUUCUACAGUCCGACGAUCGUUUGGCUGGGGUUUCUGAGACGCUCUGGAAUAUAACUCAUGUUUGCUAAUAAAUCCUAGUUUUCUAUGAAAUUUCUCUUUGCCAAUCCUCUUCUCUAUUAGUUGCUUUAGUUUCUCUUUCAACAGAGGAUUGAGCAUCA
B3: chr9:66219764:66219765:+_ENSMUSG00000038664_ENSMUST00000042824|mus_mus|motif|central (ssRNA)
RNA: GGGAGUUCUACAGUCCGACGAUCUUCAAAAUCAGGCAACUGUGGUCCUUUGAGGCAUAAAACCUGUUGAGGCAAAGGUACGGCUUCCUUAUUGCUGAUCAGUUUAGAAUACAAAACGGUAACUCCCUCUCUUGUAGCAAUAGACAACAGAGGAUUGAGCAUCA
B4: chr7:44244176:44244177:+_ENSG00000106636_ENST00000223369|hu_mus|hu_hu_hu_mus_False|38_108 (ssRNA)
RNA: GGGAGUUCUACAGUCCGACGAUCACUAUCAUUCCGGACGUAGACAUGGCAAAGAUACUCUUGUUCUUUGACAGAAGCUCUGCUGCCUUUCCCCGAGCGCUCCACAAUCAGUUGACUUGUAAAGGUCAUGAAUUCCUGCACACUCAACAGAGGAUUGAGCAUCA
B5: 109692034_109692919_6190_CDS_ENSG00000148143_ENST00000277225|human|control|control (ssRNA)
RNA: GGGAGUUCUACAGUCCGACGAUCGAGGUGAUUGCAGAUGGCUCGGAGCGUUGGGUGCACUUCCACACAGAAUUUACAUUUGUAGCCCACCACUUUCCUCUCCUUGAUCUUUGGCACCUCUUCUAAGUGACCAAAAGGCCUCUCCAACAGAGGAUUGAGCAUCA
B6: chr1:220276048:220276049:+_ENSG00000067704_ENST00000302637|hu_hu|hu_hu_hu_mus_True|38_88 (ssRNA)
RNA: GGGAGUUCUACAGUCCGACGAUCGCAAAUUGCCUGGUUGGCGGGAAUCGUCCAAGGCUGGGUGGUCCAAACUAAAACGCUAACAGGGGAUGAGGCAUCUAUAAGAGACUCCAACUUCGGAGGAGGUCUCAGGAGGGGGAAUCUCAACAGAGGAUUGAGCAUCA
B7: chr1:115282363:115282364:-_ENSG00000009307_ENST00000339438|perfect_dup|motif|central (ssRNA)
RNA: GGGAGUUCUACAGUCCGACGAUCAUCAUCUCCUACUUUUAAGUCUUGCAGGUUGCCAUUAUACUGUGAACAGUGGAAGAAAAGUCGGGCUUGACGUUCUGAACACUGAAUAAAUCCGUAAGAGGUUAACAGUUUUUCAAUAACCAACAGAGGAUUGAGCAUCA
B8: chr18:35748043:35748044:+_ENSMUSG00000037236_ENSMUST00000166793|perfect_dup|FALSE|FALSE (ssRNA)
RNA: GGGAGUUCUACAGUCCGACGAUCUGUAUAAAAGAGUGAACACAGCUUACAGUAAAACCCUGUUUUAGGUAUCACAUAGUCUAUACCAACAGGAACAUUAGGCUGAUAUGGUCCGAUUCUAUACUCAUCGGGAAUUGUAUAAUCCAACAGAGGAUUGAGCAUCA
B9: chr2:179515052:179515053:+_ENSMUSG00000000305_ENSMUST00000000314|mus_hu|mus_mus_mus_hu_False|28_58 (ssRNA)
RNA: GGGAGUUCUACAGUCCGACGAUCGCUGUCCCAUGCAGUCACCGUGAACGCCACCUGCUCGGAGGGGACCUGCAGCUCCCUAGUGGCGAAGACUGUCCCAUCUGCCCCGACUUUGAAGUCCAUGCUGUUGGUCUCAUAUUGUGUCAACAGAGGAUUGAGCAUCA
B10: chr7:135612270:135612271:-_ENSG00000105887_ENST00000393085|hu_mus|hu_hu_hu_mus_False|8_8 (ssRNA)
RNA: GGGAGUUCUACAGUCCGACGAUCGUUUUUUUCUGAGAUGUUAAAUAGUACUUCAGUGGAAAACAAAACUUAACCUUUUAUUAAUGCGUGUUGUACCAAAAGCAGACAUUUUAGCUUCAUUUAUUCACUCAAAAUAUCAUUAAGCAACAGAGGAUUGAGCAUCA
B11: chr18:56819859:56819860:+_ENSG00000166562_ENST00000588875|hu_mus|hu_hu_hu_mus_True|88_88 (ssRNA)
RNA: GGGAGUUCUACAGUCCGACGAUCAACCUUGAUUACUCUGUGAACUAUUGGAAUGUCUCUUCCUUCAACCUUAAAAACAACUAUUUCACCAGCUCUGAUGGGGUCCUCCCGGAAAUUCGUGAGGAACAGCAGAUCUCCUCUGUGCAACAGAGGAUUGAGCAUCA
B12: chr5:145543945:145543946:-_ENSG00000133706_ENST00000545646|hu_hu|hu_hu_hu_mus_True|38_58 (ssRNA)
RNA: GGGAGUUCUACAGUCCGACGAUCCUGAACGGCCAGUGGUGGGAAAUAAUCAAGCCAGUGCUCUGCUUCAGAAAACUUUACUAUCUCGUCAUCAGAGAGGCCAAGGGAUUUCAUAAUGUCCCACUGGUACUUAGAAGAUCCUGCCAACAGAGGAUUGAGCAUCA
B13: chr12:73313434:73313435:-_ENSMUSG00000021087_ENSMUST00000021497|mus_mus|motif|central (ssRNA)
RNA: GGGAGUUCUACAGUCCGACGAUCCAUAUAUCCUAAGAGUACAGGAAGAGCCUCAAAACACCUGUCUCAAAGUUUGCCUCGGAGAUUAUGGUACCAGGAAAGGGAAACAAUCAAUUUGCAGUAACGAGGAAGGAGAGAGCUGUUCAACAGAGGAUUGAGCAUCA
B14: 87970796_87970916_7552_CDS_ENSG00000188994_ENST00000369577|human|control|control (ssRNA)
RNA: GGGAGUUCUACAGUCCGACGAUCUUCUGACUGGCAGAGGUUAUCUUCCUGAAAAUCAUUACUUACAUUUGAAGAAGUAUUAGCUUGGGUCUCUACACUUGUGCUAUCUUCAUUUAUUAAUUUUGUAAUAAACAAUUCUGUUAGCAACAGAGGAUUGAGCAUCA
B15: chr15:93570553:93570554:+_ENSG00000173575_ENST00000394196|hu_hu|motif|central (ssRNA)
RNA: GGGAGUUCUACAGUCCGACGAUCUCUAAGGCCAUAGUGUAUCAUGUCAACCCUUGUUCACGUGCAGGUUUUAGGUGAUGCGGACUCCCUCUUUCUCAACCUGUUAUUUCUACCAACAAUGAAAUCUUUCAAAGCCAGACUCCACAACAGAGGAUUGAGCAUCA
B16: 135292008_135298915_3170_CDS_ENSG00000155561_ENST00000285968|human|control|control (ssRNA)
RNA: GGGAGUUCUACAGUCCGACGAUCAUAUAUGACCUGGUAACAUAGCUCAGCCAGCUGAGGAGAUUCUCGCACCGCCACUGGGCCUGUUCUCCCUUCCGUUCCUUUCUCCAAGAUGUUUAGAAUGGCGUGAAGGCAUGUCCGAGGCAACAGAGGAUUGAGCAUCA
B17: chr1:66463027:66463028:+_ENSMUSG00000015222_ENSMUST00000114013|mus_hu|motif|central (ssRNA)
RNA: GGGAGUUCUACAGUCCGACGAUCUUUUCUUUCAGGAGUGGAAAUUCUGCCUCUCCCGGUUUUAAAAGGCUUUUCUUUUCGGUGUUUCUCAAGAGAUGAUCUCCGAGCUUCCUUUUCAGCUUUCUCCUCUUUAGGAAUAGUUUCCAACAGAGGAUUGAGCAUCA
B18: 18138343_18138463_2469_3pUTR_ENSMUSG00000026740_ENSMUST00000166495|mouse|control|control (ssRNA)
RNA: GGGAGUUCUACAGUCCGACGAUCUUAGAUCCAUGUAUUCAUGUGCAUGUGUCUAUGUGGGCUCGGAUGUGUGUGCUGUACCACAAUAUGAAUGCAGAGGUCAGAGGACAGCUCCUGUGAACAUGUGCUUGCUGGAGAGUGAGUCAACAGAGGAUUGAGCAUCA
B19: chr17:88379672:88379673:+_ENSMUSG00000005370_ENSMUST00000005503|mus_mus|motif|central (ssRNA)
RNA: GGGAGUUCUACAGUCCGACGAUCUCCCUUUUGGGCUUCCUUUGACUUUGAACCUGUAUAUGGCUUUAACAUCCUUUUGCGGACCCAGCCCCUUGUUGGGCUGUCAUCAAAGAACUGUACAUGAACACGGACAGAUUUCCCUUUCAACAGAGGAUUGAGCAUCA
B20: chr2:48026839:48026840:+_ENSG00000116062_ENST00000540021|hu_hu|hu_hu_hu_mus_False|48_78 (ssRNA)
RNA: GGGAGUUCUACAGUCCGACGAUCAUAGUGAGCCACUAGCGUCCUAAAUCUGGAACAAUGGCGAUCAUCCGAAAACUGGCCGAUGAAAAACUUUCCCAGUGAAGUGUCCACAAAGCAAACACCAUACACACGAGUGUGACCAGACAACAGAGGAUUGAGCAUCA
B21: chr1:55207850:55207851:+_ENSMUSG00000025979_ENSMUST00000162364|mus_hu|FALSE|FALSE (ssRNA)
RNA: GGGAGUUCUACAGUCCGACGAUCCCGAUGAUGAAAAUAAGCAUGUGAAAAUAUUCUGUAAAUCCUACGGCAUACUGAUCCUAGUUUCGCUACAGAUGAUUCCUUUAUGCUAACCCUGCUGGGAAAAUAUUUAUUGCUAUUCAGCAACAGAGGAUUGAGCAUCA
B22: chr1:213302989:213302990:+_ENSG00000136643_ENST00000366960|hu_hu|motif|central (ssRNA)
RNA: GGGAGUUCUACAGUCCGACGAUCAGAAGCAACAGCCCCUAGUGCUGAAGAAUCCGAAGAAAGAUUGAGACCAAAAGUUCGGAUGGGAGAAUUUUGAUUGGAAGCCAUUCCAUCAUCUAACUCAGCAAGAGAAUCCACAUCAACCAACAGAGGAUUGAGCAUCA

target: T1, UNK ZnF1-3; experiment: nsRBNS (natural sequence RNA bind-n-seq); RBNS binding buffer (assumed for nsRBNS): 25 mM Tris pH 7.5, 150 mM KCl, 3 mM MgCl2, 0.01% Triton X-100, 500 ug/ml BSA, 20 U/ml SUPERase-In, 4 C; UNK is unkempt and MSI1 is Musashi-1; names of the RNAs are library labels; protein concentration not given here; high values mean tight binding

Binder | binding signal
B1 | 1.03 enrichment R
B2 | 0.57 enrichment R
B3 | 0.879 enrichment R
B4 | 0.779 enrichment R
B5 | 0.805 enrichment R
B6 | 1.67 enrichment R
B7 | 1.55 enrichment R
B8 | 0.418 enrichment R
B9 | 0.737 enrichment R
B10 | 0.523 enrichment R
B11 | 0.697 enrichment R
B12 | 1.07 enrichment R
B13 | 2.3 enrichment R
B14 | 0.862 enrichment R
B15 | 0.941 enrichment R
B16 | 1.11 enrichment R
B17 | 0.426 enrichment R
B18 | 1.27 enrichment R
B19 | 0.538 enrichment R
B20 | 1.26 enrichment R
B21 | 1.13 enrichment R
B22 | 2.3 enrichment R
